This assay has as its system Aedes aegypti larvae. The experiment in a line: larval motility relative to same well at 0 h (fraction); higher = more motile (less active compound), active = 0.4 or less. The following applies: 10 µM. In outline: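 Relative motility is the score of a well divided by its own score at the first recording. Movies were made with INVAPP at 0, 2 and 24 h, each having 200 frames at 100 ms intervals. Larvae of Aedes aegypti, from 18–24 h hatches in pond salt solution with yeast at 25 °C, sat at about 10 per well (100 µL) in 96-well plates with compounds at 10 µM and 1% v/v DMSO. Solvent and larvicide control wells were included on every plate, and values are medians of three independent larval batches.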

A number with no mark means an inactive call.

For `O=C(Nc1ncc(Cc2cccc3ccccc23)s1)C1CCCCC1`, the larval motility reads like this: (2 h) 1.07; (24 h) 1.56.

For `O=C(CC1Sc2ncnn2C1=O)Nc1ccc(Br)cc1` (configuration not stated), the larval motility reads like this: (2 h) 0.859; (24 h) 0.722.

`COC1CC2CCC(C)C(O)(O2)C(=O)C(=O)N2CCCCC2C(=O)OC(C(C)CC2CCC(OCCO)C(OC)C2)CC(=O)C(C)/C=C(\C)C(O)C(OC)C(=O)C(C)CC(C)/C=C/C=C/C=C/1C` (configuration not stated): the larval motility reads like this: (2 h) 0.921; (24 h) 1.02.

As for `COc1cc(NCc2ccc3nc(N)nc(N)c3c2C)cc(OC)c1OC`, the larval motility reads like this: (2 h) 0.5; (24 h) 0.356 (active).

Take `O=C(O)[C@H]1C2CCC(CC2)[C@@H]1Nc1nc(-c2c[nH]c3ncc(F)cc23)ncc1F`: the larval motility by setting is: (2 h) 0.877; (24 h) 1.17.

Turning to `O=C(/C(=C/c1ccc(Cl)cc1Cl)n1ccnc1)c1ccc(Cl)cc1`, the larval motility (2 h) is 0.446 and the larval motility (24 h) is 1.04.

Turning to `Nc1nc2c(ncn2/C=C2/CC2(CO)CO)c(=O)[nH]1`, the larval motility (2 h) was 0.842 and the larval motility (24 h) was 0.573.

In the case of `CCCCSc1nc(N)c2[nH]c(=O)c(=O)n(Cc3ccccc3)c2n1`, the larval motility runs as follows: (2 h) 0.896; (24 h) 1.51.

For the molecule `CC#C[C@]1(O)CC[C@H]2[C@@H]3CCC4=CC(=O)CCC4=C3[C@@H](c3ccc(N(C)C)cc3)C[C@@]21C`, the larval motility was 0.693 (2 h) and 0.826 (24 h).

`CCc1ccc(C2CC(C(F)(F)F)n3ncc(C(=O)NCc4ccc(OC)cc4)c3N2)cc1` (configuration not stated): the larval motility was 0.923 (2 h) and 1.29 (24 h).

`CC1CCc2c(N3CCC(O)CC3)c(F)cc3c(=O)c(C(=O)O)cn1c23` (configuration not stated): the larval motility was 1.3 (2 h) and 0.744 (24 h).

In the case of `c1cnc(NCc2ccc(CNc3ncccn3)cc2)nc1`, the larval motility runs as follows: (2 h) 1.23; (24 h) 0.598.

For the molecule `Cc1ccc(S(=O)(=O)Nc2cccc3cccnc23)cc1`, the larval motility reads like this: (2 h) 1.02; (24 h) 0.566.

On to `OCCCCn1cnc2c(O)nc(NCc3ccc(Cl)c(Cl)c3)nc21`, for which the larval motility reads like this: (2 h) 0.982; (24 h) 0.79.

`NC[C@H]1O[C@H](O[C@H]2[C@H](O)[C@@H](O[C@H]3O[C@H](CO)[C@@H](O)[C@H](N)[C@H]3O)[C@H](N)C[C@@H]2N)[C@H](N)C[C@@H]1O`: the larval motility is 0.727 (2 h) and 1.43 (24 h).

For the molecule `C=C(C)n1c(=O)n(Cc2ccccc2C)c2ccccc21`, the larval motility is, setting by setting: (2 h) 1.39; (24 h) 0.851.

`Cc1ncc([N+](=O)[O-])n1CC(O)CN1CCOCC1` (configuration not stated): the larval motility (2 h) was 1.3 and the larval motility (24 h) was 0.789.

For the molecule `NC(=O)c1ccc(I)c([N+](=O)[O-])c1`, the larval motility is 0.749 (2 h) and 0.429 (24 h).

As to `COc1ccc(C2=CC(c3c(F)cccc3Cl)n3ncnc3N2)cc1` (configuration not stated), the larval motility is 0.637 (2 h) and 0.619 (24 h).

As to `N#CCN1C(=O)COc2cc(F)c(N3C(=O)c4ccccc4C3=O)cc21`, the larval motility runs as follows: (2 h) 0.915; (24 h) 1.91.

For `O=C(NNC(=S)Nc1ccc(Cl)cc1)c1ccncc1`, the larval motility was 0.695 (2 h) and 0.45 (24 h).

On to `CCOc1ccc(/C=N/NC(=O)C2CC2c2ccc(C(C)(C)C)cc2)cc1OCC` (configuration not stated), for which the larval motility is, setting by setting: (2 h) 1.29; (24 h) 1.4.

On to `Nc1nc2c(Cc3cccnc3)c[nH]c2c(=O)[nH]1`, for which the larval motility is 0.722 (2 h) and 0.771 (24 h).

On to `CCNC(=O)Nc1cc(-c2ccccc2)c(-c2cncc(C(=O)O)c2)cn1`, for which the larval motility was 0.236 (active) (2 h) and 0.433 (24 h).

Consider `CC[C@@H](CO)NCCN[C@@H](CC)CO`, for which the larval motility is, setting by setting: (2 h) 0.527; (24 h) 0.604.

As for `Cc1c(N)cccc1Cn1ccc(OCCc2cccs2)cc1=O`, the larval motility is 0.953 (2 h) and 0.875 (24 h).

As for `O=C(Nc1ccc(F)cc1)c1nn(-c2ccccc2)c(=O)cc1Cl`, the larval motility is 1.14 (2 h) and 0.91 (24 h).

Consider `CC(C)Oc1ccc(-c2nc(-c3cccc4c3CC[C@@H]4NCCO)no2)cc1C#N`, for which the larval motility reads like this: (2 h) 1.2; (24 h) 1.25.

As to `CCc1cc(CCCOc2c(C)cc(-c3noc(C(F)(F)F)n3)cc2C)on1`, the larval motility reads like this: (2 h) 0.695; (24 h) 0.658.

For the molecule `COc1ccc2c(c1OC)C(=O)OC2C1c2c(cc3c(c2OC)OCO3)CCN1C` (configuration not stated), the larval motility runs as follows: (2 h) 0.987; (24 h) 0.828.

Take `NC[C@H]1OB(O)c2c(OCCCO)cccc21`: the larval motility is 1.28 (2 h) and 1.61 (24 h).

Values taken from the supplement of paper PMC8540655.
